# Measurements reported in PubChem BioAssay (NCATS).
# Where “and” joins values, the source holds several entries; their conditions need not be identical. Equal entries are not always repeated. Inconclusive results are not listed. Values without a mark were called inactive. Calls of active or inactive are those of the source. Calls come from the whole dose curve; as a rule, active = well fitted cell-killing curve with a large enough effect; inconclusive = small, poorly fitted or top-dose-only effect; inactive = flat fitted curve, though single readings scatter.
# Legend:
# [1] = Cellular viability qHTS for adrenocortical cancer (ACC) cell line SW-13 (AID 1963989); conditions: SW-13 ACC cells viability, CellTiter-Glo, 48 h; activity (max response): hits give low values; note: nearly all actives have a fitted effect of over 65% in size;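 for activity (max response): cells grown in serum-free medium with ITS supplement; % is set by controls: 0 for no effect and ±100 for the full control effect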
# Outline: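 Viability was read as CellTiter-Glo luminescence after 48 h compound treatment (up to 46 uM final) of SW-13 cells grown serum-free; titration curves were fit with a four-parameter logistic model to give IC50 and efficacy.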
# [2] = Cellular viability qHTS for adrenocortical cancer (ACC) cell line NCI-H295R (AID 1963990); note: nearly all actives have a fitted effect of over 60% in size
# Outline: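 CellTiter-Glo ATP luminescence, read 48 h after compound addition, measured viability of NCI-H295R adrenocortical cells grown serum-free with ITS. Final concentrations spanned up to 46 uM. Data normalized to DMSO and doxorubicin, fitted for IC50 and maximal response.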
# Potency is the fitted concentration of half-maximal effect.
SMILES,activity (max response) [1] [%],Potency [2],Potency [1]
CCc1cc2c(c(OCC(F)(F)F)c(C(=O)NC3CCN(C(=O)CO)CC3)n2C)c(=O)n1CC(=O)c1ccccc1,-16.3,inactive,–
CCN(CCCCOC(=O)c1ccc(OC)c(OC)c1)C(C)Cc1ccc(OC)cc1 (centres undefined),-18.6,inactive,–
C#CC1(O)CC[C@H]2[C@@H]3CCC4=CCCC[C@@H]4[C@H]3CC[C@@]21C (some centres undefined),6.47,inactive,–
Oc1cccc(O)c1,6.94,inactive,–
O=C([C@@H](Cc1cccc(C(F)(F)F)c1)NS(=O)(=O)c1cc(F)c2c(c1)CCNC2)N1CCCC1,-8.82,inactive,–
CCOc1ccc(-n2c([C@@H](C)N(Cc3cccnc3)C(=O)Cc3ccc(F)c(C(F)(F)F)c3)nc3ncccc3c2=O)cc1,-7.78,inactive,–
CCN(CC)CCNC(=O)c1c(C)[nH]c(/C=C2\C(=O)Nc3ccc(F)cc32)c1C,–,13 µM (active) and 15.8 µM (active),18400 nM (active)
COc1ccc(-c2oc3c(CC=C(C)C)c(OC4O[C@H](CO)[C@@H](O)[C@H](O)[C@H]4O)cc(O)c3c(=O)c2OC2O[C@@H](C)[C@H](O)[C@@H](O)[C@H]2O)cc1 (some centres undefined),7.81,inactive,–
Cc1nnc(SCC2=C(C(=O)O)N3C(=O)[C@@H](NC(=O)Cn4cnnn4)[C@H]3SC2)s1,10,inactive,–
CC(C)N(CCCNC(=O)Nc1ccc(C(C)(C)C)cc1)C[C@H]1O[C@@H](n2ccc3c(N)ncnc32)[C@H](O)[C@@H]1O,-3.92,inactive,–
[O-][n+]1ccccc1SSc1cccc[n+]1[O-],–,89.3 nM (active),1590 nM (active)
CCS(=O)(=O)N1CCC(C(C)n2c(C)c(C(=O)NCc3c(OC)cc(C)[nH]c3=O)c3ccccc32)CC1 (centres undefined),-8.74,inactive,–
CS(=O)(=O)c1ccc([C@@H](O)[C@@H](CF)NC(=O)C(Cl)Cl)cc1,-12.7,inactive,–
CCCCC(=O)OCC(=O)[C@H]1[C@H](C)C[C@H]2[C@@H]3C[C@H](F)C4=CC(=O)C=C[C@]4(C)[C@@]3(F)[C@@H](O)C[C@@]21C,5.4,inactive,–
CO[C@@]1(NC(=O)CSCC#N)C(=O)N2C(C(=O)O)=C(CSc3nnnn3C)CS[C@@H]21,9.84,inactive,–
O=C(CCNNC(=O)c1ccncc1)NCc1ccccc1,-0.798,inactive,–
Cc1cc2c(OCC(CNC(C)(C)C)OC(=O)c3ccccc3)cccc2[nH]1 (centres undefined),7.67,inactive,–
